The results in this text go back to PubChem BioAssay (NCI).

Holding throughout (test): NCI-60 one-dose screen, 48 h (100 = growth as untreated, 0 = no growth, -100 = all killed)
Common to all, as to details: 10 µM

Experiment [1] has as its system NCI-H23 lung.
Experiment [2] concerns NCI-H226 lung.
The test system of experiment [3] is NCI-H322M lung.
Experiment [4] has as its system HOP-62 NSCLC.
Experiment [5] deals with NCI-H460 lung.
The subject of experiment [6] is NCI-H522 lung.
Experiment [7] has as its system A549/ATCC NSCLC.
Experiment [8] concerns 786-0 renal.
In experiment [9] the test system is COLO 205 colon.
For experiment [10], the system named is DU-145 prostate.
The subject of experiment [11] is K-562 leukemia.
The subject of experiment [12] is MALME-3M melanoma.
The test system of experiment [13] is MDA-MB-231 breast.
In experiment [14] the test system is RXF 393 renal.
Experiment [15] relates to SF-268 CNS.
Experiment [16] concerns SF-295 CNS.
Experiment [17] concerns SF-539 CNS.
In experiment [18] the test system is UACC-257 melanoma.
Experiment [19] has as its system M14 melanoma.

This is part of a sample that, as a whole, favours compounds with a hit. Of some 83,000 tested, about 20% had one in any assay.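 Single-dose data. Exposure time 48 hours. Values below 10 considered active.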 A number with no mark means an inactive call. Calls of active or inactive are those of the source.

`CCOC(=O)Nc1cc2c(c(N)n1)N=C(c1ccccc1)CO2`: the growth in [1] was 34.8%; in [2], 39.6%; in experiment [3] it was 15.3%; in experiment [4], 50%; in [5], 8.86% (active); in experiment [6], -13.9% (active). Further, the growth in experiment [7] was 23.3%; in [8], 39.1%; in experiment [9], 6.19% (active); in [10], 10.6%; in [11] it was 10.1%; in [12], 64.8%. Moreover, the growth is 13.6% in experiment [13]; 27.3% in experiment [14]; 38.4% in experiment [15]; 17% in [16]; 1.93% (active) in experiment [17]; 86.4% in experiment [18]. Further, the growth in experiment [19] was 15.4%.

On to `O=C(Nc1cccc(NC(=O)Nc2cc(C(F)(F)F)ccc2Cl)c1)Nc1cc(C(F)(F)F)ccc1Cl`, for which the growth in experiment [1] was 20.4%; in [2] it was 34.3%; in [3] it was 38%; in [4] it was 21.8%; in experiment [5], 4.58% (active); in experiment [6], -27.7% (active). The growth is 11.6% in [7]; 51.7% in [8]; 1.37% (active) in experiment [9]; 30.8% in experiment [10]; 16.3% in [11]; 2.44% (active) in [12]. The growth in [13] is 1.95% (active); in [14] it was 32%; in experiment [15] it was 48.5%; in experiment [16] it was -23.9% (active); in [17], 34%; in [18], -4.1% (active). Besides, the growth in experiment [19] is 21.6%.

Turning to `Oc1ccc(O)cc1`, the growth in experiment [1] was 96.3%; in experiment [2], 110%; in experiment [3] it was 106%; in experiment [4] it was 106%; in [5] it was 113%; in [6], -40.8% (active). For the same molecule, the growth in [7] is 102%; in [8], 114%; in experiment [9] it was 112%; in experiment [10], 105%; in [11], 98.1%; in experiment [12], 102%. Besides, the growth is 109% in experiment [13]; 135% in [14]; 106% in experiment [15]; 114% in [16]; 90.1% in experiment [17]; 97.8% in experiment [18]. In [19], the growth is 108%.

In the case of `COC(=O)c1ccccc1N(C)C`, the growth in [1] was 97.7%; in [2] it was 99.3%; in experiment [3], 104%; in experiment [4] it was 89.7%; in experiment [5] it was 110%; in experiment [6], 99.1%. The growth in experiment [7] was 92.7%; in experiment [8], 102%; in experiment [9], 101%; in experiment [10], 108%; in experiment [11], 81.4%; in experiment [12], 101%. Further, the growth is 112% in experiment [13]; 118% in experiment [14]; 107% in experiment [15]; 98.7% in [16]; 115% in [17]; 103% in experiment [18]. Also, the growth in [19] was 102%.

For the molecule `CCCCC1C(=O)N(c2ccccc2)N(c2ccccc2)C1=O`, the growth was 109% in [1]; 95.8% in experiment [2]; 99.9% in experiment [3]; 99.3% in experiment [4]; 114% in [5]; 102% in [6]. Moreover, the growth in experiment [7] is 106%; in [8] it was 98.5%; in [9], 106%; in [10], 113%; in experiment [11], 99.1%; in experiment [12], 97.1%. For the same molecule, the growth in experiment [13] was 103%; in experiment [14], 116%; in [15] it was 107%; in experiment [16], 110%; in experiment [18], 105%; in [19], 98.9%.

As for `CCCC[P+](c1ccccc1)(c1ccccc1)c1ccccc1`, the growth was 44.4% in experiment [1]; 67% in [2]; 95.1% in [3]; 80.2% in experiment [4]; 53.4% in [5]; 39.6% in [6]. In addition, the growth in [7] was 53.7%; in [8] it was 98.9%; in [9], 32.2%; in experiment [10] it was 62.5%; in experiment [11], 24.4%; in experiment [12] it was 41%. The growth in experiment [13] was 84.3%; in experiment [14] it was 102%; in experiment [15], 67.2%; in experiment [17] it was 64.5%; in experiment [18] it was 17%; in experiment [19], 54.9%.

In the case of `c1ccc(CN2COc3c(ccc4c3OCN(Cc3ccccc3)C4)C2)cc1`, the growth in experiment [1] is 29.9%; in [2], -9.91% (active); in experiment [3], 32.9%; in experiment [4] it was 26.2%; in [5], 9.51% (active); in experiment [6], 30.7%. Moreover, the growth in experiment [7] was 6.93% (active); in experiment [8] it was -26% (active); in experiment [9], 12.7%; in [10], 25.3%; in [11], 3.62% (active); in experiment [12], 28.4%. In addition, the growth in [13] was 1.06% (active); in experiment [15], 15.1%; in [16] it was 0.773% (active); in [17], -21.5% (active); in experiment [18] it was 12.1%; in experiment [19], -0.269% (active).

In the case of `COc1cc2nc3cc([N+](=O)[O-])ccc3c(Cl)c2cc1OC`, the growth in experiment [1] was 98.6%; in experiment [2], 56.3%; in experiment [3], 103%; in experiment [4], 111%; in experiment [5] it was 109%; in experiment [6], 70.7%. For the same molecule, the growth in [7] is 95.7%; in [8], 104%; in experiment [9] it was 112%; in experiment [10] it was 103%; in [11], 98.8%; in experiment [12], 94.5%. Moreover, the growth was 99.4% in experiment [13]; 120% in experiment [14]; 99.8% in experiment [15]; 103% in [16]; 96.4% in experiment [17]; 93.1% in experiment [18]. Moreover, the growth in [19] is 96.6%.

For `CC(=O)c1sc2c(c1OC(=O)c1ccc(Cl)cc1Cl)c(=O)n(-c1ccccc1)c(=S)n2-c1ccccc1`, the growth is 23.9% in experiment [1]; 3.85% (active) in experiment [2]; -37.3% (active) in [3]; 9.38% (active) in experiment [4]; 25.2% in experiment [5]; -35% (active) in experiment [6]. For the same molecule, the growth in experiment [7] was 32.1%; in [8], -7.98% (active); in experiment [9], 5.77% (active); in experiment [10], 44.1%; in experiment [11], 0.912% (active); in experiment [12], -79.2% (active). For the same molecule, the growth was -41.5% (active) in experiment [13]; 6.34% (active) in [14]; 18.9% in experiment [15]; -32.1% (active) in experiment [16]; -39.6% (active) in [17]; 49% in [18]. Besides, the growth in experiment [19] was -76.1% (active).
